Measurements as given in PubChem BioAssay.
The source made the active and inactive calls.

Experiments:
[1] = test system: Wnt5a (protein binding on small-molecule microarray); experiment: Wnt5a binders on small-molecule microarray, primary screen, biophysical, 635/667 nm fluorescence (AID 1142); details: 635 nm fluorescence, higher = more signal;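 further: fluorescence read at 667 nm with signal to noise per printed feature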
[2] = cell viability in Huh7 cells, primary screen, cytotoxicity control for HCV replication inhibitor project, CellTiter-Glo luminescence, basal, 48 h (AID 1143); details: Huh7 HCV replicon, higher = more signal, called active from +8 up or from −8 down;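 further: Huh7 hepatoma cells carrying a hepatitis C replication reporter with no stimulus; test concentration not given here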
[3] = CREB reporter modulators without forskolin, primary screen, cell-based, PC12, CRE-LacZ reporter, unstimulated (AID 1145); details: no forskolin, luminescence, 4.5 h, higher = more signal, called active from +8 up or from −8 down
[4] = CREB reporter modulators under forskolin, primary screen, cell-based, PC12, CRE-LacZ reporter, forskolin-stimulated (AID 1146); details: luminescence, 4.5 h, higher = more signal, called active from +8 up or from −8 down;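 further: PC12 cells with 6xCRE LacZ reporter stimulated by forskolin 10 µM; beta-galactosidase reporter signal reflecting CREB driven transcription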
[5] = target: Streptavidin (Streptomyces avidinii) (UniProt P22629); experiment: streptavidin binders on small-molecule microarray, primary screen, artefact control for SMM compound annotation, biophysical, 635/667 nm fluorescence (AID 1147); details: streptavidin binding, higher = more signal;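 further: signal reflects streptavidin binding to arrayed compounds as a control protein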
[6] = small-molecule binders of probe aInhba, primary screen, biochemical, small-molecule microarray, 635/667 nm fluorescence (AID 1148); details: higher = more signal;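 further: score merges 667nm spot fluorescence with signal-to-noise for antibody binding to printed compounds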
Torsin-1A (Homo sapiens) [7] = target: Torsin-1A (Homo sapiens) (UniProt O14656); experiment: torsin A binders from cell lysate, primary screen, small-molecule microarray, wild-type, 635/667 nm (AID 1149); details: COS7 hTOR1A-WT lysate, 635 nm fluorescence, higher = more signal
Torsin-1A (Homo sapiens) [8] = target: Torsin-1A (Homo sapiens) (UniProt O14656); experiment: small-molecule binders of mutant TOR1A in lysate, primary screen, cell lysate, small-molecule microarray, COS7 lysate, 635/667 nm fluorescence (AID 1150); details: COS7 hTOR1A mutant lysate, 635 nm fluorescence, higher = more signal;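 further: score pools 667 nm emission and signal to noise measuring lysate protein binding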
[9] = test system: Sonic hedgehog protein (Shh); experiment: small-molecule binders of Shh protein, primary screen, biochemical, small-molecule microarray, 635/667 nm fluorescence (AID 1151); details: small-molecule microarray binding, 635 nm fluorescence; higher = more signal;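 further: Shh protein binding to compounds spotted on small-molecule microarray slides; score combines spot fluorescence intensity with signal-to-noise across triplicate slides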
[10] = E. coli DRC41 culture turbidity changes, primary screen, E. coli filamentation inducer project, strain DRC41, OD650, 48 h (AID 1152);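 further: E. coli MC1000 strain DRC41 lacking acrAB efflux pump and sulA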; details: E. coli DRC41 (acrAB sulA), higher = more signal, called active from +8 up or from −8 down
[11] = small-molecule binders of probe aLefty1, primary screen, biochemical, small-molecule microarray, 635/667 nm fluorescence (AID 1153); details: higher = more signal;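 further: score merges spot fluorescence with signal-to-noise ratio from the scanned slide images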
[12] = PSAC antagonists in infected red cells, primary screen, cell-based, P. falciparum Indochina, OD700, 1 h (AID 1154); details: P. falciparum Indochina infected RBC osmotic lysis, higher = more signal, called active from +8 up or from −8 down
[13] = PSAC antagonists in infected red cells, primary screen, cell-based, P. falciparum Indochina, OD700, 2 h (AID 1155);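 further: lysis reports solute entry through the parasite surface anion channel PSAC; channel blockers reduce lysis of infected cells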; details: P. falciparum Indochina infected erythrocytes, osmotic lysis OD700; higher = more signal, called active from +8 up or from −8 down
[14] = osmotic lysis modulators in infected erythrocytes, primary screen, PSAC antagonist project, cell-based, P. falciparum Indochina, OD700, 3 h (AID 1156); details: higher = more signal, called active from +8 up or from −8 down
[15] = PSAC antagonists in infected red cells, primary screen, cell-based, P. falciparum Indochina, OD700, 18 h (AID 1157); details: P. falciparum Indochina infected erythrocytes, osmotic lysis OD700, 18 h; higher = more signal, called active from +8 up or from −8 down
[16] = modulators of S6 phosphorylation in cells, primary screen, cell-based, A549, cytoblot, luminescence, serum-stimulated (AID 1158); details: A549 phospho-S6 cytoblot, 5 h, higher = more signal;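 further: serum-stimulated A549 lung adenocarcinoma cells; signal is phosphorylated S6 detected by cytoblot immunostaining with HRP secondary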
[17] = target: NADPH oxidase 2 (Homo sapiens) (UniProt P04839); experiment: NOX2-dependent H2O2 signal modulators, primary screen, NOX inhibitor project, cell-based, HEK293-NOX2, PMA-stimulated, Amplex Red fluorescence (AID 1159); details: 45 min, higher = more signal, called active from +8 up or from −8 down; further: test concentration not given here
[18] = target: NADPH oxidase 4 (Homo sapiens) (UniProt Q9NPH5); experiment: NOX4-dependent H2O2 signal modulators, primary screen, NOX inhibitor project, cell-based, HEK293-NOX4, tetracycline-induced, Amplex Red fluorescence (AID 1160); details: 45 min, higher = more signal, called active from +8 up or from −8 down
[19] = target: NADPH oxidase 5 (Homo sapiens) (UniProt Q96PH1); experiment: NOX5-dependent H2O2 signal modulators, primary screen, NOX inhibitor project, cell-based, HEK293-NOX5, Amplex Red fluorescence (AID 1161); details: HEK293-NOX5, ionomycin, 45 min, higher = more signal
[20] = A549 cell viability effects, profiling panel, calcein-AM fluorescence, 48 h, basal (AID 1162); details: higher = more signal; further: test concentration not given here

Sequence of NADPH oxidase 2 (Homo sapiens) (P04839 whole entry, looked up): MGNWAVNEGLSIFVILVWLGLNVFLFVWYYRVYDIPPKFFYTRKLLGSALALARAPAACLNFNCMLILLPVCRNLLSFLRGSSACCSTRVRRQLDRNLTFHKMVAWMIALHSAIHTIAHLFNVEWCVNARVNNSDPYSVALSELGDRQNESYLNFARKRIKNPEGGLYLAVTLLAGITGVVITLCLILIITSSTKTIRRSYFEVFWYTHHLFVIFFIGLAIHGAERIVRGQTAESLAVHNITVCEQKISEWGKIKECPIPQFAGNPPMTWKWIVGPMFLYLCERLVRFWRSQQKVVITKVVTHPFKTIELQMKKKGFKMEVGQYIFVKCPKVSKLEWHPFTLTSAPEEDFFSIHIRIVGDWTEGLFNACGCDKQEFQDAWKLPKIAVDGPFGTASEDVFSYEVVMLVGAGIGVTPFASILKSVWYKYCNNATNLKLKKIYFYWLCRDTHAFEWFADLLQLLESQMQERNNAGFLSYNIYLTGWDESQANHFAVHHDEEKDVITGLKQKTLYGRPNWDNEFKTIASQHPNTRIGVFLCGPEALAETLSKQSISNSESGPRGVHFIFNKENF
Sequence of Torsin-1A (Homo sapiens) (O14656 whole entry, looked up): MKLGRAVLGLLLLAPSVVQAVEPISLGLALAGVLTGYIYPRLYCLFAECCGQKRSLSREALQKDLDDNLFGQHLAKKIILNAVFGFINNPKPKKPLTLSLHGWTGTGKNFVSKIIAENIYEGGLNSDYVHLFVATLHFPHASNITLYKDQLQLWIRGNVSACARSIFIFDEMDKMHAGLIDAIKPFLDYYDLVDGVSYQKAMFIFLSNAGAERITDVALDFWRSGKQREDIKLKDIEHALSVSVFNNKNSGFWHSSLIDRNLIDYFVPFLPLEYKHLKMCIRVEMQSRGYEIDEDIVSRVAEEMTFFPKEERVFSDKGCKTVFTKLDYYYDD
Sequence of NADPH oxidase 5 (Homo sapiens) (Q96PH1 whole entry, looked up): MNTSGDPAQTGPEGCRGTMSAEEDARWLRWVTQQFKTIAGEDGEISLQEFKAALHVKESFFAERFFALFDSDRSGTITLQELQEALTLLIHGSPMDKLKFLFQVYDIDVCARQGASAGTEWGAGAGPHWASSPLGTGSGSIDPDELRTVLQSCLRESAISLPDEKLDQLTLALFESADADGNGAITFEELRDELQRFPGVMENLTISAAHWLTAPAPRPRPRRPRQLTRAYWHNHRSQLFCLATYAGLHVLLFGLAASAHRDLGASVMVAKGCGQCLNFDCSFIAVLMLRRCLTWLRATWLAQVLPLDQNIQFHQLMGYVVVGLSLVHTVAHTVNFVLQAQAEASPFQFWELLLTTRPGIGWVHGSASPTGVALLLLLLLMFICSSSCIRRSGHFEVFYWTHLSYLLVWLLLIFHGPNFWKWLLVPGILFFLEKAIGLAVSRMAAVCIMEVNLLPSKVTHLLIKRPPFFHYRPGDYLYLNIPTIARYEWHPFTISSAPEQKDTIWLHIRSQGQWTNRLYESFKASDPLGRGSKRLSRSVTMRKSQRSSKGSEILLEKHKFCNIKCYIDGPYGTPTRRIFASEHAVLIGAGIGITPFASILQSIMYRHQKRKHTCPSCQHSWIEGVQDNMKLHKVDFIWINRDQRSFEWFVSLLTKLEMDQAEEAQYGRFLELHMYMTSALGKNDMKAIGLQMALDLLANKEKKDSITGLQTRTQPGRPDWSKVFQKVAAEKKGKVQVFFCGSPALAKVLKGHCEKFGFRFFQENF
Sequence of Streptavidin (Streptomyces avidinii) (P22629 whole entry, looked up): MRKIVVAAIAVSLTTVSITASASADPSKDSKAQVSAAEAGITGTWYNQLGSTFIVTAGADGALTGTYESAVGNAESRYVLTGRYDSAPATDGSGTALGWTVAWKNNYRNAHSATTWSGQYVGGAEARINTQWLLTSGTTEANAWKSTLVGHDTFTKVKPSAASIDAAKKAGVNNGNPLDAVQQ
Sequence of NADPH oxidase 4 (Homo sapiens) (Q9NPH5 whole entry, looked up): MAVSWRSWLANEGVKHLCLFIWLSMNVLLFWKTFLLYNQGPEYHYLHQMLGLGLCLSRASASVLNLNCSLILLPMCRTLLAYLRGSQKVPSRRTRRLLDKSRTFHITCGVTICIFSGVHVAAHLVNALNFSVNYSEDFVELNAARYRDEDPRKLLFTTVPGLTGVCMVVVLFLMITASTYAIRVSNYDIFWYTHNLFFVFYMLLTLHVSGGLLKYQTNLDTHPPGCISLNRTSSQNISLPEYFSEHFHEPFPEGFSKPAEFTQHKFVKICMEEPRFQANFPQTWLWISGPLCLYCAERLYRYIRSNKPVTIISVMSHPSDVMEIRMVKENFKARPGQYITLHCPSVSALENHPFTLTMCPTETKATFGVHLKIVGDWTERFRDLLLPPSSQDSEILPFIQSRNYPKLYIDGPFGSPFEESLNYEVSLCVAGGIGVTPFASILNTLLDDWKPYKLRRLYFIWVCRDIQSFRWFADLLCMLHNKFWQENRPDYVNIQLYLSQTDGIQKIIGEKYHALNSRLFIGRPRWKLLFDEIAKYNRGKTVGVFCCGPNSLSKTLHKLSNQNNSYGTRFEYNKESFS

Compound | composite z-score [1] | z-score [2] | z-score [3] | z-score [4] | composite z-score [5] | composite z-score [6] | composite z-score (Torsin-1A (Homo sapiens) [7]) | composite z-score (Torsin-1A (Homo sapiens) [8]) | composite z-score [9] | z-score [10] | composite z-score [11] | z-score [12] | z-score [13] | z-score [14] | z-score [15] | z-score [16] | z-score [17] | z-score [18] | z-score [19] | z-score [20]
CCCCC(=C=CC[C@H](O)c1cccc(OCCO)c1)CCO | -0.0668 | -0.081 (inactive) | 4.86 (inactive) | -0.679 (inactive) | -0.209 | 0.0355 | 1.13 | 0.983 | 0.242 | 0.892 (inactive) | 0.37 | 11.4 (active) | 1.91 (inactive) | 1.2 (inactive) | 0.774 (inactive) | -0.679 | 1.06 (inactive) | 0.362 (inactive) | -1.64 | 1.13
NCCCCCCNC(=O)[C@@H]1C[C@@H]2C(=O)N[C@@H](Cc3ccccc3)C(=O)N2[C@@H]1c1ccc(O)cc1 | 0.0167 | -0.136 (inactive) | 1.52 (inactive) | -1.12 (inactive) | 0.91 | 0.229 | 0.104 | 0.416 | 0.507 | 0.717 (inactive) | 0.443 | 3.47 (inactive) | 0.374 (inactive) | -6.59 (inactive) | 0.276 (inactive) | -0.118 | 1.18 (inactive) | 1.3 (inactive) | 0.846 | 0.987
C=C(COC)/C(=C/C[C@H](OC(C)=O)c1ccc(CO)o1)c1cnc2ccccc2c1 | 0.251 | -0.461 (inactive) | 0.844 (inactive) | -1.08 (inactive) | 1.45 | 0.0173 | 1.21 | 1.42 | 2.15 | 1.23 (inactive) | -0.145 | 3.78 (inactive) | -1.35 (inactive) | -0.148 (inactive) | -2.05 (inactive) | -0.198 | 2.33 (inactive) | 0.615 (inactive) | 0.915 | 0.283
CC(C)CCC[C@@H](C)[C@H]1CC[C@@]2(C)C3=C(CC[C@]12C)[C@@]1(C)CC[C@H](OC(=O)CCl)C(C)(C)C1CC3 (stereo not given in full) | 0.109 | -0.186 (inactive) | 1.3 (inactive) | -0.731 (inactive) | 0.0285 | -0.251 | 0.662 | 0.358 | 0.588 | 3.33 (inactive) | -0.194 | -0.0025 (inactive) | -0.116 (inactive) | -0.417 (inactive) | 0.01 (inactive) | 0.413 | -0.776 (inactive) | 0.446 (inactive) | 0.517 | 1.98
CCCCCCC#C[Si](O[C@H](c1ccccc1)c1cn(Cc2ccccc2)nn1)(C(C)C)C(C)C | -0.0163 | -1.53 (inactive) | -1.23 (inactive) | -1.35 (inactive) | 0.239 | -0.128 | 0.122 | 0.345 | 0.609 | 3.05 (inactive) | -0.101 | 1.66 (inactive) | -0.226 (inactive) | -0.0275 (inactive) | -0.327 (inactive) | 0.35 | -0.941 (inactive) | 0.369 (inactive) | -1.87 | 1.68
C=CC[C@@H](OC(=O)Nc1ccc(SC)cc1)c1ccc(OCCO)cc1 | -0.248 | -0.89 (inactive) | 14.4 (active) | -0.595 (inactive) | -0.761 | -0.202 | 1.76 | 0.972 | 0.43 | -0.0217 (inactive) | 0.197 | 27.1 (active) | 18.6 (active) | 0.616 (inactive) | -0.016 (inactive) | -0.506 | -2.02 (inactive) | -0.346 (inactive) | -2.26 | 1.13
CC(C)N1C(=O)c2ccccc2[C@@H](C(=O)NCc2ccccc2)[C@@H]1c1ccc(CO)cc1 | 0.0422 | -0.144 (inactive) | 0.0279 (inactive) | -0.659 (inactive) | -1.17 | -0.206 | 0.81 | 0.436 | -0.49 | 1.12 (inactive) | -0.15 | 2.59 (inactive) | 0.425 (inactive) | 0.884 (inactive) | 0.818 (inactive) | 0.325 | -0.00885 (inactive) | 0.454 (inactive) | -0.101 | 0.538
NCCCCCNC(=O)[C@H]1C[C@H]2C(=O)NCC(=O)N2[C@H]1c1ccc(O)cc1 | 0.518 | -0.108 (inactive) | 0.679 (inactive) | 0.407 (inactive) | 1.72 | -0.0419 | 1.69 | 0.376 | 2 | 1.01 (inactive) | -0.147 | 0.365 (inactive) | 0.113 (inactive) | -1.79 (inactive) | 0.252 (inactive) | -0.565 | 0.653 (inactive) | -1.24 (inactive) | 0.566 | -0.0704
NC(=O)N1C(=O)C2C(C1=O)C1C=C(c3ccc(CO)cc3)C2C(C2CC2)N1Cc1cc2c(cc1Br)OCO2 (stereo not given) | 0.0262 | -1.15 (inactive) | 7.31 (inactive) | -1.34 (inactive) | 0.368 | 0.134 | 0.32 | 0.127 | 1.39 | 0.737 (inactive) | 0.0671 | 14.4 (active) | 0.537 (inactive) | -0.429 (inactive) | -1.43 (inactive) | 0.215 | 2.92 (inactive) | 1.48 (inactive) | -0.201 | 0.485
